# From PubChem BioAssay
# The source made the active and inactive calls. Unless noted, no rule for the calls is given here.
# Experiments:
# [1] = resazurin metabolic signal in HepG2 cells – cell-based, resazurin fluorescence, 24 h, PK04 Diversity Set, profiling panel (AID 1172); conditions: HepG2 viability, higher = more signal
# [2] = budding yeast growth changes without added modifier – OD600, strain BY4716, 24 h, basal condition, primary screen (AID 1173); conditions: S. cerevisiae BY4716 growth, OD600, 24 h; higher = more signal, called active from +8 up or from −8 down
# [3] = viability profiling in MM1S myeloma cells – cell-based, resazurin fluorescence, basal, 24 h, PK04 Diversity Set, profiling panel (AID 1174); conditions: higher = more signal, called active from +8 up or from −8 down;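 also: MM1S multiple myeloma cell line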
# [4] = target: Dihydroorotate dehydrogenase (quinone), mitochondrial (Plasmodium falciparum (isolate 3D7)) (UniProt Q08210); test: inhibition of P. falciparum DHODH – biochemical, C-terminal His tag, absorbance 600 nm, primary screen (AID 1175); conditions: PfDHODH enzyme, DCIP absorbance 600 nm; higher = more signal, called active from +8 up or from −8 down;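 also: recombinant parasite enzyme with a five histidine tag at its C terminus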
# [5] = inhibition of PAO1 biofilm formation – strain PAO1, LB-PBS medium, absorbance 600 nm, primary screen (AID 1176); conditions: P. aeruginosa PAO1 growth/biofilm, A600, 12 h; higher = more signal
# [6] = growth modulation of vineyard yeast isolate – strain RM11-1a, OD600, basal, 24 h, primary screen (AID 1177);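 also: cultures grown under basal conditions with no added stressor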; conditions: S. cerevisiae RM11-1a growth, OD600, 24 h; higher = more signal, called active from +8 up or from −8 down
# [7] = growth of efflux-deficient E. coli DRC39 – strain DRC39, OD650, 24 h, E. coli filamentation inducers, primary screen (AID 1178);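 also: growth measured as culture turbidity by optical density at 650 nm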; conditions: E. coli DRC39 acrAB, higher = more signal, called active from +8 up or from −8 down
# [8] = growth of efflux-deficient E. coli DRC39 – strain DRC39, OD650, 48 h, E. coli filamentation inducers, primary screen (AID 1179);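 also: screen aims at cell division blockers that make cells filament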; conditions: E. coli DRC39 delta-acrAB growth, higher = more signal, called active from +8 up or from −8 down
# [9] = viability profiling in RPMI8226 myeloma cells – cell-based, resazurin fluorescence, basal, 24 h, PK04 Diversity Set, profiling panel (AID 1180); conditions: higher = more signal;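 also: RPMI8826 multiple myeloma cell line at 5000 cells per well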
# [10] = target: E3 ubiquitin-protein ligase XIAP (Homo sapiens) (UniProt P98170); test: small molecules binding XIAP protein – biophysical, small-molecule microarray, fluorescence 635 nm, primary screen (AID 1181); conditions: higher = more signal;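 also: score merges 667 nm emission and signal to noise over triplicate slides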
# [11] = system: XIP peptide (Xip251-270) binding; test: XIP fragment 251-270 binding compounds – biochemical, small-molecule microarray, fluorescence 635/667 nm, 0.1 µg/mL protein, primary screen (AID 1182); conditions: fluorescent protein binding, 635 nm, higher = more signal, called active from +8 up or from −8 down
# [12] = system: XIP peptide (Xip251-270); test: compounds binding XIP fragment 251-270 – biochemical, small-molecule microarray, fluorescence 635/667 nm, 0.5 µg/mL protein, primary screen (AID 1183); conditions: fluorescence 635 nm, higher = more signal
# [13] = blood-stage malaria parasite viability loss – strain 3D7, DAPI fluorescence, 100 nL, primary screen (AID 1184);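 also: parasites grown inside human red blood cells in medium with human serum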; conditions: P. falciparum 3D7 growth, 3 d, higher = more signal
# [14] = target: Homeobox protein Hox-A13 (Mus musculus) (UniProt Q62424); test: disruptors of Hoxa13 oligonucleotide interaction – biochemical, fluorescence polarization, labeled oligonucleotide, primary screen (AID 1185); conditions: Hoxa13:DNA binding, 15 min, higher = more signal, called active from +8 up or from −8 down
# [15] = blockers of DNA damage checkpoint Chk1 activation – imaging, HeLa, hydroxyurea, phospho-Chk1 antibody, percent positive cells, primary screen (AID 1186); conditions: hydroxyurea-induced phospho-Chk1 immunofluorescence imaging, higher = more signal
# [16] = blockers of DNA damage checkpoint Chk1 activation – imaging, HeLa, hydroxyurea, phospho-Chk1 nuclear intensity, primary screen (AID 1187); conditions: hydroxyurea-induced phospho-Chk1 immunofluorescence imaging, higher = more signal
# Chain of Homeobox protein Hox-A13 (Mus musculus) (Q62424 whole entry, looked up): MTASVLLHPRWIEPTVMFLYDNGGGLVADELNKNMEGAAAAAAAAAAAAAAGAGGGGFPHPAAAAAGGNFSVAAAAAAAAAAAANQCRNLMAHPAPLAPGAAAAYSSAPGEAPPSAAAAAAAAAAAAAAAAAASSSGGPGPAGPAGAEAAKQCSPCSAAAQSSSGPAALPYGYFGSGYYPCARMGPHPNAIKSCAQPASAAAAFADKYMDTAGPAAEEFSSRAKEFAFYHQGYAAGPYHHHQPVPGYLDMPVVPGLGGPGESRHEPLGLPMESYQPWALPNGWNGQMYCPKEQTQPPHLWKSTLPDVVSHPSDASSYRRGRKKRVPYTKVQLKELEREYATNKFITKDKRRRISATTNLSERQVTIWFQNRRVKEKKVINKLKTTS
# Chain of E3 ubiquitin-protein ligase XIAP (Homo sapiens) (P98170 whole entry, looked up, the tested form may be a part): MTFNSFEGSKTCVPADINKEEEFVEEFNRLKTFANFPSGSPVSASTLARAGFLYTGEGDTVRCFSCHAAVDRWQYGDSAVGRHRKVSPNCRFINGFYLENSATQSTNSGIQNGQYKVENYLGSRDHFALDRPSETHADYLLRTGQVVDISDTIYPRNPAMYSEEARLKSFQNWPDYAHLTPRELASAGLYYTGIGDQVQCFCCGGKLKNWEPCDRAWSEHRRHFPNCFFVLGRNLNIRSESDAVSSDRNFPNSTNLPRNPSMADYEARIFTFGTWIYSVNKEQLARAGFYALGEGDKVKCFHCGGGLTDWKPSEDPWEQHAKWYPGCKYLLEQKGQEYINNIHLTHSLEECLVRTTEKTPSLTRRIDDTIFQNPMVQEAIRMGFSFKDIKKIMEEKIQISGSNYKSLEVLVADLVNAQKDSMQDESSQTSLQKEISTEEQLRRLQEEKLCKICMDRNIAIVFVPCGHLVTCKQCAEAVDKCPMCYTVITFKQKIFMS
# Chain of Dihydroorotate dehydrogenase (quinone), mitochondrial (Plasmodium falciparum (isolate 3D7)) (Q08210 whole entry, looked up): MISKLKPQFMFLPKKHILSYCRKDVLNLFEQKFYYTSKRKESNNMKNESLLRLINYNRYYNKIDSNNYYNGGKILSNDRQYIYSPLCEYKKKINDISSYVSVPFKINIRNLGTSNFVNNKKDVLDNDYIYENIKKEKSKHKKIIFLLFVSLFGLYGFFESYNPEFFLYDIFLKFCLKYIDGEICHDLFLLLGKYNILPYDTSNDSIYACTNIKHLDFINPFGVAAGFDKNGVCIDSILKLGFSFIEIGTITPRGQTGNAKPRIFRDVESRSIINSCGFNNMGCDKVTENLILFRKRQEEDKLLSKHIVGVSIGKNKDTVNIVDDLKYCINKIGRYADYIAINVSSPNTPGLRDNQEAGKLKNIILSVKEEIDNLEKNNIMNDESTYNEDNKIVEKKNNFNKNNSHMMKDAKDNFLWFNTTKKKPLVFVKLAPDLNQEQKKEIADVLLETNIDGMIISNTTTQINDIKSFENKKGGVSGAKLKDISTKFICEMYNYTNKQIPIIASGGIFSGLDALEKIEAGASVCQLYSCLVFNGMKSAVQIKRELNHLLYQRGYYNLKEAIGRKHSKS
SMILES,z-score [1],z-score [2],z-score [3],composite z-score [4],z-score [5],z-score [6],z-score [7],z-score [8],z-score [9],composite z-score [10],composite z-score [11],composite z-score [12],z-score [13],z-score [14],z-score [15],z-score [16]
O=C1OC[C@@H](c2ccccc2)N2CC(/C=C/c3ccccc3)=CC12 (stereo not given in full),0.015,-2.25 (inactive),0.0637 (inactive),0.685 (inactive),-0.14 (inactive),0.388 (inactive),-0.338 (inactive),-0.827 (inactive),0.594,-0.102,0.587 (inactive),0.0221,0.643,-1.36 (inactive),-0.303 (inactive),-0.493 (inactive)
COc1cc(CO)cc(I)c1O[C@H]1C=C(C(=O)NCCO)C[C@@H](N(Cc2ccc(F)cc2)C(=O)C2CCCO2)[C@@H]1O (stereo not given in full),0.266,-1.96 (inactive),0.695 (inactive),-0.737 (inactive),0.507 (inactive),-0.254 (inactive),2.94 (inactive),2.03 (inactive),0.562,-0.165,-0.192 (inactive),-0.318,0.463,-4.27 (inactive),0.36 (inactive),0.824 (inactive)
CN(C)CCCNC(=O)[C@@H]1c2ccccc2C(=O)N(Cc2ccc(OC(F)(F)F)cc2)[C@H]1c1ccc(CO)cc1,-0.39,0.0639 (inactive),0.983 (inactive),0.853 (inactive),0.407 (inactive),1 (inactive),0.897 (inactive),-0.193 (inactive),0.818,-0.117,0.323 (inactive),0.721,-1.9,-3.41 (inactive),-0.234 (inactive),-0.296 (inactive)
CCCCN1CC=CC23O[C@@H]4C=CCOC(=O)[C@@H]4[C@H]2C(=O)N(CCCO)[C@@H]3C1=O (stereo not given in full),-1.09,-0.233 (inactive),-0.788 (inactive),-0.284 (inactive),-0.193 (inactive),0.164 (inactive),-1.33 (inactive),-1.28 (inactive),-0.848,0.106,0.769 (inactive),-0.374,-1.81,-4.48 (inactive),-0.247 (inactive),-0.169 (inactive)
COC(=O)C1(Cc2ccccc2)C=C2C(=C(C(C)C)C(=O)C2C)CN1 (stereo not given),-0.88,0.736 (inactive),-2.2 (inactive),-1.72 (inactive),1.35 (inactive),0.905 (inactive),-0.999 (inactive),-0.927 (inactive),-1.59,0.0493,0.0989 (inactive),0.648,-1.07,-9.8 (active),0.366 (inactive),0.602 (inactive)
COc1ccc(C(O)C2C=CC3C(=O)N(C)C(=O)C3N2N2CCCCC2)cc1 (stereo not given),-0.197,0.381 (inactive),-0.8 (inactive),0.0624 (inactive),0.49 (inactive),-0.378 (inactive),-0.584 (inactive),-0.858 (inactive),-0.267,0.0728,0.568 (inactive),0.37,-0.0513,-4.16 (inactive),-1.52 (inactive),-1.31 (inactive)
C=C(COC)/C(=C/C[C@@H](OC(=O)c1ccncc1)c1ccc(CO)o1)c1cnc2ccccc2c1,0.7,0.705 (inactive),0.372 (inactive),-7.93 (inactive),0.379 (inactive),1.2 (inactive),0.16 (inactive),0.0648 (inactive),0.235,0.641,0.86 (inactive),0.726,-0.58,-5.9 (inactive),0.496 (inactive),0.671 (inactive)
COc1ccc(C(O)C2C=CC3C(=O)N(c4ccccc4)C(=O)C3N2Nc2ccc(C#N)cc2)c2ccccc12 (stereo not given),-1.47,-1.74 (inactive),-0.293 (inactive),0.397 (inactive),1.55 (inactive),-0.993 (inactive),-0.483 (inactive),0.161 (inactive),-0.55,0.39,1.41 (inactive),0.728,-0.683,0.744 (inactive),-0.294 (inactive),-0.468 (inactive)
C[C@]1(C(=O)NC2CC2)c2ccccc2C(=O)N(Cc2ccc(OC(F)(F)F)cc2)[C@H]1c1ccc(CO)cc1,-0.268,-0.708 (inactive),0.191 (inactive),0.0758 (inactive),-0.109 (inactive),-0.474 (inactive),0.0997 (inactive),0.054 (inactive),-0.254,-0.225,0.282 (inactive),-0.923,0.516,-3.59 (inactive),-0.0307 (inactive),-0.521 (inactive)
C=CCN1C(=O)[C@@]2(CCC(=O)OC(C)(C)C)N=C(c3ccc(OCCCO)cc3)O[C@H]2c2ccccc21,-0.648,-1.23 (inactive),-3.26 (inactive),0.407 (inactive),1.77 (inactive),-0.169 (inactive),0.636 (inactive),-0.242 (inactive),-4.47,0.21,0.841 (inactive),0.473,-1.95,-0.861 (inactive),-0.239 (inactive),-0.351 (inactive)
